# Assay outcomes: PubChem, National Center for Advancing Translational Sciences (NCATS)
# IDH1 R132H inh: inhibitors of human mutant IDH1 R132H; O75874; IDH1-R132H enzyme, NADPH consumption, diaphorase/resazurin fluorescence; Potency, µM (doses to about 76.6 µM), usual class: inhibitors; 390,000 tested, 0.093% active; note: nearly all actives have a fitted effect of over 65% in size
#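 IDH1-R132H (0.5 ug/mL) preincubated 30 min with compound, then NADPH (0.016 mM) and alpha-KG (2 mM) added; 80 min at RT, pH 7.5. Remaining NADPH coupled via diaphorase/resazurin to fluorescence (540/590 nm); concentration-response curves normalized to no-enzyme control.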
# PKM2 activator: activators of human pyruvate kinase M2; P14618; purified PKM2, Kinase-Glo ATP luminescence, activation; response scale: 0% is enzyme alone, no compound; Potency, µM (series often up to 57.5 µM), actives largely listed as activators; 260,000 tested, 0.34% active; AID 1631; note: nearly all actives have a fitted effect of over 55% in size
# Target sequence (P14618 whole entry, looked up): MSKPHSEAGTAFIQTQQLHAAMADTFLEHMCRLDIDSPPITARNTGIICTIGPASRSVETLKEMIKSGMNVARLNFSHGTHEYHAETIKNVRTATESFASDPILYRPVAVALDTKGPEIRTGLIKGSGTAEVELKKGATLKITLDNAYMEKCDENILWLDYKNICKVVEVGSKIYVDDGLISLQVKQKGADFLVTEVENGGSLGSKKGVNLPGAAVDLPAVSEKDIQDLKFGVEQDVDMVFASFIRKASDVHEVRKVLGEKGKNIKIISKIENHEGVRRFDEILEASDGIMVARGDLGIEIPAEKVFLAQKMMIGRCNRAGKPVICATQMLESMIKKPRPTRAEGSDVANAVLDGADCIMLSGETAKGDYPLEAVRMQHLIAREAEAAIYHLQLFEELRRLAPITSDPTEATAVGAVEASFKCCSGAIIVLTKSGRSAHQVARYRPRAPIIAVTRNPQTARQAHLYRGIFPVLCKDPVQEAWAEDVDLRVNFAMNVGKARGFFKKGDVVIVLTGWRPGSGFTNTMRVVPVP
#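 hPK-M2, >95% pure; 0.1 mM ADP / 0.5 mM PEP final; imidazole pH7.2 buffer w/ 7 mM MgCl2, 50 mM KCl; 1 h RT; Kinase-Glo lum. Intermediate enzyme activity for dual inhibitor/activator qHTS.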
# Apoferritin bind: binds horse apoferritin like a general anesthetic | apoferritin/1-aminoanthracene competitive binding, fluorescence | Potency, µM (top dose mostly 77.5 µM), most hits filed as inhibitors | 350,000 tested, 0.074% active | AID 485281; note: nearly all actives have a fitted effect of over 20% in size
# Target sequence (P02791 2-175 limits assumed): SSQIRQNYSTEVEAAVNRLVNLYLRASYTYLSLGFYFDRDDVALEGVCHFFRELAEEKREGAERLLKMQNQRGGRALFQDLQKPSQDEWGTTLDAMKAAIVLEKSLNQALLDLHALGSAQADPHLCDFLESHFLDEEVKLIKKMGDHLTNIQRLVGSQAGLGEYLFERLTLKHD
#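 In PBS, apoferritin at 10 uM is loaded with 1-AMA from a 50% saturated solution. After 10 min of compound exposure at ambient temperature, reduced 535 nm fluorescence indicates probe displacement.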
# GALK inh: galactokinase (human) inhibition. P51570. 270,000 tested, 0.007% active. Purified GALK, Kinase-Glo residual ATP luminescence. Potency, µM (doses to about 57.5 µM), usual class: inhibitors. AID 1868
#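 5 nM enzyme, 35 uM ATP, 100 uM galactose, 20 mM HEPES pH8.0, 5 mM MgCl2; 1 h RT; residual ATP by Kinase-Glo Plus luminescence, qHTS format.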
# rTrxR1 inhibitor: rat TrxR1 inhibition; O89049; recombinant rTrxR1, NADPH fluorescence consumption, selenite substrate; 390,000 tested, 1% active; Potency, µM (highest dose often 114 µM), most hits filed as inhibitors; note: nearly all actives have a fitted effect of over 65% in size
#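 Rat TrxR1 (90 nM in the dispensed reagent) was pre-reduced with 400 uM NADPH for 5 min at room temperature, then incubated with compound for 15 min. After 400 uM selenite was added, NADPH fluorescence (Ex 340/Em 450 nm) was followed for 8 min.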
# TrxR1 substrate: is turned over as a substrate by rat TrxR1 | purified TrxR1 substrate turnover, NADPH consumption readout | Potency, µM (series often up to 114 µM) | 390,000 tested, 0.01% active; note: nearly all actives have a fitted effect of over 50% in size
#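 Rat TrxR1, dispensed at 90 nM, was prereduced with 400 uM NADPH (final) for 5 min at ~22 deg C, then incubated with compound 15 min before 400 uM selenite. A first-read NADPH fluorescence drop versus no-compound background flagged substrates.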
# Hits are given with their value; - = inactive; ? = inconclusive; . = not tested or not shown; [ ] = another dose, or the depositor's remark. Sampled rows, rich in hits. Any-hit rate of the full collection: about 1.3%. Calls come from the whole dose curve; as a rule, active = well fitted curve in the direction sought with a large enough effect; inconclusive = small, poorly fitted or top-dose-only effect, or another doubt; inactive = no such curve, though single readings can be large; an effect the other way counts as inactive or inconclusive.
SMILES,IDH1 R132H inh,PKM2 activator,Apoferritin bind,GALK inh,rTrxR1 inhibitor,TrxR1 substrate
Cc1c([N+](=O)[O-])nnn1-c1cc(Cl)cc(Cl)c1,-,-,-,-,15.8µM,-
CCOC(=O)C1CCN(C(c2ccc(OCC)cc2)c2c(O)cc(C)n(CCOC)c2=O)CC1 (configuration not stated),-,.,-,.,25µM,-
CC1=NOC(=O)/C1=C/c1ccc(O)cc1,-,-,-,-,?,-
CCCc1cc(=O)oc2c(C)c3c(cc12)CN(CCc1ccc(Cl)cc1)CO3,-,.,-,.,?,-
CCCc1nc2c(sc3nc4c(cc32)COC(C)(C)C4)c(=O)n1Cc1ccco1,-,-,-,-,11µM,-
COc1cccc(NS(=O)(=O)c2ccc3c(c2)n(C)c(=O)c(=O)n3C)c1,-,1.12µM,-,-,-,-
Cc1cccn2c(=O)c3cc(C#N)c(=NC(=O)c4ccccc4)n(Cc4ccco4)c3nc12,-,.,.,.,50µM,-
CCOc1cccc2sc(N(Cc3cccnc3)C(=O)c3ccc(C#N)cc3)nc12,-,.,?,.,-,-
CNc1nc(Nc2ccc(C)c(Cl)c2)c2cnn(C)c2n1,29µM,.,-,-,-,-
O=C(Nc1ccccc1)c1nnsc1S(=O)c1ccc(Cl)cc1 (configuration not stated),-,-,?,-,1.3µM,-
CN(C)c1cccc(-c2nnc(SCC(=O)NCc3ccco3)n2C)c1,.,.,.,.,-,-
Cn1c(=O)oc2cc(S(=O)(=O)Nc3ccc4c(c3)OCO4)ccc21,-,7.9µM,-,-,-,-
CC1CCCCN1C(=O)CSc1nc2ccccc2nc1Cc1ccc(Cl)cc1 (configuration not stated),-,.,-,.,-,-
O=[N+]([O-])c1ccc2c(c1)ncn2CCc1ccccc1,-,7.1µM,-,-,-,-
CN(C)S(=O)(=O)c1cccc(NC(=O)COC(=O)/C=C/c2ccc(Br)o2)c1,-,-,-,-,?,-
Cc1ccc(-n2nnnc2SCn2nnc3ccccc3c2=O)c(C)c1,-,15.8µM,-,-,-,-
c1cc2c(cc1C1CCCN1)OCCCO2 (configuration not stated),-,-,-,-,45µM,-
O=C(CCN1CCc2ccccc2C(c2ccccc2)C1)c1ccc2c(c1)OCCO2 (configuration not stated),-,-,-,-,1.1µM,-
CCOc1ccc(CCNC(=O)CSc2nc3ccccc3nc2Cc2ccc(C)cc2)cc1OCC,-,.,?,.,-,-
CCOC(=O)C(=Cc1ccc(-n2cncn2)cc1)C(=O)OCC,-,-,-,-,22.4µM,-
CCOC(=O)c1scc(-c2ccccc2)c1S(=O)(=O)N1CCN(c2ccc(Cl)cc2)CC1,-,.,-,.,-,-
Cc1cccc(CSc2ncc(Cl)c(C(=O)Nc3nnc(C)s3)n2)c1,-,.,14µM,.,-,-
Cc1ccc(-n2c(=O)[nH]c3c(C(N)=O)nc(-c4ccc(C)o4)nc32)cc1,-,14µM,?,-,-,-
CCOC(=S)SCC(=O)Nc1nccs1,-,18µM,-,-,-,-
Cn1cnc([N+](=O)[O-])c1S(=O)(=O)c1cccc(Cl)c1,-,-,-,-,?,-
SMILES,IDH1 R132H inh,PKM2 activator,Apoferritin bind,GALK inh,rTrxR1 inhibitor,TrxR1 substrate
COC(=O)C1=C(C(=O)OC)[C@]2([C@@H]3CC=CCN[C@@H](Cc4ccccc4)C(=O)N3Cc3ccccc3)C=C[C@H]1O2,-,.,.,.,-,-
O=C(O)c1ccc(NC2=C(Cl)C(=O)c3ccccc3C2=O)cc1,-,-,-,-,0.501µM,-
CC1=C(C(=O)OCC(Cl)(Cl)Cl)N2C(=O)C(NC(=O)Cc3ccccc3)C2SC1 (configuration not stated),-,-,?,-,-,-
COc1cccc(Oc2c(C)oc3c(CN4CCCCC4)c(O)ccc3c2=O)c1,-,-,-,-,45µM,-
O=C(Cc1ccc([N+](=O)[O-])cc1)N/N=C/c1ccc([N+](=O)[O-])o1,-,-,?,-,14.1µM,-
O=C(CCOc1ccccc1)N1CCN(S(=O)(=O)c2ccccc2F)CC1,-,.,.,.,?,-
O=C(CNc1cccc([N+](=O)[O-])c1)N/N=C/c1ccc([N+](=O)[O-])o1,-,-,-,-,-,-
Cc1ccc(CN2CCN(C(=O)C3CCCO3)CC2)cc1 (configuration not stated),-,-,-,-,-,-
O=C(O)c1cccc(Cn2c(Cl)c(/C=N/Nc3ccccc3)sc2=O)c1,-,-,-,-,8.9µM,-
CCOC(=O)c1cc2c(=O)n3ccccc3nc2n(Cc2ccco2)c1=NC(=O)c1ccc(Br)cc1,-,.,-,.,?,-
Clc1ccc(-c2csc3ncnc(Sc4nnnn4-c4ccccc4)c23)cc1,.,.,.,.,-[0.0914 µM],-[0.0914 µM]
COc1ccccc1C(CCN(Cc1cccs1)C(C)=O)c1ccco1 (configuration not stated),-,?,?,-,44.7µM,-
CCN(CC)c1ccc(NC(=S)NC(=O)C2CCC2)cc1,-,-,-,-,45µM,-
CN1CCN(CC(=O)N2N=C(c3cccs3)CC2c2ccco2)CC1 (configuration not stated),-,-,-,-,-,-
C[N+]1(CC(=O)c2ccc(I)cc2)CCCc2ccccc21 (configuration not stated),.,.,.,.,-,-
CCCSC1=C(C#N)C(c2cccnc2)C(C(=O)OCC)=C(c2ccccc2)N1 (configuration not stated),?,-,-,-,-,-
COc1ccc(S(=O)(=O)N(CC(=O)Nc2cccc(C)c2)c2ccc(C)cc2)cc1OC,-,.,-,.,-,-
Cc1cnc(NC(=O)/C=C/c2ccc(Br)o2)s1,-,-,-,-,-,-
COc1ccc(-c2nc3ccccc3[nH]2)cc1,-,-,-,-,-,-
C#CCOCCOCCOCCNc1nc(N2CCN(C(=O)[C@H](CCC(=O)O)n3cc(C(N)CC(C)C)nn3)CC2)nc(N2CCN(C(=O)[C@H](Cc3cc4ccccc4[nH]3)n3cc(C(N)CC(C)C)nn3)CC2)n1 (some centres not stated),-,-,-,-,28µM,-
O=C1C(=Cc2ccco2)CCCC1=Cc1ccco1,-,.,.,.,45µM,?
O=S(=O)(c1ccc2c(c1)OCCCO2)N1CCNCC1,-,-,-,-,-,-
N#Cc1nnn(-c2cc(Cl)cc(Cl)c2)c1N,-,-,-,-,-,-
O=C(N/N=C/c1ccco1)c1cccc(N2Cc3ccccc3C2)c1,-,-,-,-,50µM,-
